Compound activity deposited in PubChem by National Center for Advancing Translational Sciences (NCATS).
Compounds with a hit are over-represented: about 19% of the library has one in this group of screens.
HT1080 IDH1KD tx – HT-1080 IDH1 knockdown cell toxicity (counter line); Potency, µM (top dose mostly 46.1 µM), for the others: at the highest dose activity, negative = toxicity, usual class: cytotoxic; AID 686971; hit rate 2% among 360,000; HT-1080 IDH1 knockdown viability, ATP luminescence, 48 h;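 note: potency is the fitted concentration of half-maximal effect; 0% = DMSO wells and -100% = cell-free medium wells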
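In this qHTS, HT-1080 cells depleted of IDH1 are exposed for 48 h at 37 °C to compound titrations. Toxicity is scored from CellTiter-Glo luminescence, with DMSO as full viability and medium alone as none.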
ELG1 repair inh – ELG1-dependent DNA repair inhibition; Potency, µM (top dose mostly 46.1 µM), without a hit: at the top dose activity change, negative = inhibition, actives largely listed as inhibitors; HEK293T ELG1-luciferase reporter, luminescence, 16 h; DNA damage induced by 5-fluorouridine; hit rate 2.3% among 330,000; AID 504467; note: potency is the fitted concentration of half-maximal effect; nearly all actives have a fitted effect of over 55% in size
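Luminescence from the luciferase reporter, measured 30 min after ONE-Glo reagent at room temperature, was the read-out. Beforehand, 2,000 cells per well were exposed for 16 hr at 37 °C to 5-fluorouridine together with compound or vehicle.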
DT40 TDP1 CPT – DT40-hTDP1 cell growth loss with CPT | chicken DT40 Tdp1-/-;hTDP1 cells + 20 nM CPT, ATP luminescence, 48 h | Potency, µM (highest dose often 46.2 µM), for inactives: at the top dose activity change, negative = growth inhibition, actives largely listed as inhibitors | hit rate 12% among 420,000 | AID 686979; note: potency is the fitted concentration of half-maximal effect; nearly all actives have a fitted effect of over 55% in size
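Cell growth measured by CellTiter-Glo luminescence after a minimum 48 h, 37 C compound exposure with 20 nM CPT in Tdp1-knockout DT40 cells stably expressing hTDP1, seeded 400/well; qHTS titration format.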
IL1B secr inh – blocks inflammasome-driven IL-1 beta release; activity change, % at 57.5 µM; hit rate 4.7% among 360,000; THP-1 LPS/ATP IL-1B secretion, AlphaLISA, 16 h; stronger effect = lower value; in the data active = activity change below about -50%; inconclusive = mostly about -30% to -49%
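THP-1 cells pretreated 1 hr with compounds (up to 57.5 uM final), then stimulated with LPS (250 ng/mL final) plus ATP (1.25 mM final); secreted IL-1B measured by AlphaLISA after 16 hr, decreased signal indicating inhibition.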
HT1080NT lethal – kills 2HG-producing HT-1080-NT fibrosarcoma cells. HT-1080-NT fibrosarcoma viability, CellTiter-Glo ATP luminescence, 48 h. Potency, µM (highest dose often 46.1 µM), for the others: top-dose activity, negative = less viability, most hits filed as cytotoxic. hit rate 1.6% among 360,000;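 note: NT is the 2HG producing partner of a matched IDH1 knockdown line; potency is the fitted concentration of half-maximal effect; 0% = DMSO-treated cells and -100% = media-only wells without cells; nearly all actives have a fitted effect of over 55% in size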
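Compounds were tested in concentration-response format on HT-1080-NT cells for 48 hours at 37 degrees C. Cell viability came from CellTiter-Glo luminescence; curves were classified by r2, response magnitude and activity.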
DT40 TDP1 no CPT – qHTS for Inhibitors of human tyrosyl-DNA phosphodiesterase 1 (TDP1): qHTS in cells in absence of CPT; DT40 Tdp1-/- hTDP1 cells, no CPT, ATP luminescence, 48 h; Potency, µM (doses to about 46.2 µM), inactives show top-dose activity change, negative = growth inhibition, hits mostly inhibitors; hit rate 15% among 420,000; AID 686978, 2013; note: potency is the fitted concentration of half-maximal effect; nearly all actives have a fitted effect of over 55% in size
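Chicken DT40 Tdp1-/- cells complemented with human TDP1, screened without camptothecin (DMSO vehicle only), 400 cells/well. Compounds pin-transferred, cells incubated at 37 °C for at least 48 hr. Growth read as ATP-dependent luminescence (CellTiter-Glo, 30 min at RT).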
Active calls of the source: *; ? = inconclusive; . = not tested or not shown; ! = a repeat was not active; [ ] = another dose, or the depositor's remark. Unless noted, calls come from the whole dose curve; as a rule, active = well fitted curve in the direction sought with a large enough effect; inconclusive = small, poorly fitted or top-dose-only effect, or another doubt; inactive = no such curve, though single readings can be large; an effect the other way counts as inactive or inconclusive. Unless noted, % is set by controls: 0 for no effect and ±100 for the full control effect.

SMILES	HT1080 IDH1KD tx	ELG1 repair inh	DT40 TDP1 CPT	IL1B secr inh	HT1080NT lethal	DT40 TDP1 no CPT
C=C[C@H]1CN2CCC1C[C@@H]2C(O)c1ccnc2ccccc12 (some centres not stated)	.	.	-3.3%	.	.	-1.3%
COc1ccc(C#Cc2ccc3c(c2)O[C@H](CN(C)S(=O)(=O)c2ccccc2F)[C@H](C)CN([C@H](C)CO)S3(=O)=O)cc1	0.5%	.	?	?	7.0%	20.6µM*
COC(=O)C1CN(C#N)N(c2ccc(Cl)cc2)C12c1ccccc1-c1ccccc12 (configuration not stated)	3.66µM*	5.8µM*	3.26µM*	-97.0*	3.26µM*	2.91µM*
COc1ccc(OC)c(CC(=O)O)c1	-0.2%	3.2%	-0.3%	2.0	6.1%	-0.6%
S=P1(Oc2ccccc2)Nc2ccccc2N1	5.5%	.	-1.7%	14.7	-1.1%	-13.1%
CCC1(c2ccccc2)C(=O)N(COC)C(=O)N(COC)C1=O	13.4%	0.4%	1.4%	3.5	15.4%	-7.1%
O=C1OC(c2ccc(O)c(S(=O)(=O)O)c2)(c2ccc(O)c(S(=O)(=O)O)c2)c2c(Br)c(Br)c(Br)c(Br)c21	.	.	8.0%	.	.	5.8%
C[C@]12CCC3C(CC[C@H]4C[C@H](O)CC[C@]34C)[C@@H]1CC[C@@H]2C(=O)CO (some centres not stated)	.	.	-24.4%	.	.	-29.6%
Nc1c(C(=O)NCC2CCCO2)c2nc3ccccc3nc2n1Cc1ccco1 (configuration not stated)	?	23.1µM*	?	-71.5*	?	?
COc1cc(/C=C2\C(=O)NC(=O)N(c3ccccc3)C2=O)c([N+](=O)[O-])cc1OC	-9.9%	2.6%	-6.0%	6.6	-12.7%	-7.4%
COc1ccc(CCN(C)Cc2ccc(F)cc2F)cc1OC	-23.6%	6.3%	-0.4%	0.0	1.4%	-19.2%
O=c1c2ccccc2nc(CNCC2CCCO2)n1-c1ccc(F)cc1 (configuration not stated)	6.5%	7.2%	?	20.9	3.5%	-11.1%
O=S(=O)(c1ccc(Cl)cc1)N1CN2CCN(C2)C1	12.9%	14.1%	23.1µM*	-17.8	22.7%	?
COC(=O)C1=C(c2ccc(OC)c(OC)c2)C[C@@H]2CC[C@H]1N2C(=O)N1CCCCC1	5.9%	13.5%	8.2µM*	19.7	12.5%	9.2µM*
O=C(Nc1ccc2nc(SCC(=O)N3CCOCC3)sc2c1)c1ccc(Cl)cc1	.	.	?	.	.	7.31µM*
C[C@@]12CCC(OS(=O)(=O)O)C[C@@H]1CCC1C2CC[C@]2(C)C(=O)CCC12 (some centres not stated)	.	.	-1.9%	.	.	1.9%
NC(=O)Cn1cc(C(=O)c2ccccc2)c2ccccc21	27.1%	-4.6%	20.5%	2.4	14.2%	-0.2%
S=C(SSC(=S)N1CCCCC1)N1CCCCC1	.	.	0.75µM*	.	.	0.944µM*
Clc1ccc2c(c1)C(OC1CN3CCC1CC3)c1ccccc1CS2 (configuration not stated)	?	?	16.4µM*	-104.3*	-25.5%	14.6µM*
COc1ccc(NC(=O)CCOc2cc(C)ccc2C)cc1S(=O)(=O)N1CCCCC1	0.3%	23.1µM*	?	-53.7*	-3.6%	20.6µM*
COc1ccc(-c2cc(-c3ccccc3)[n+](C)c(-c3ccccc3)c2)cc1	14.6µM*	?	1.03µM*	-90.3*	?	0.581µM*
CC1=C2C(=O)C3C(CC=C4CC(O)CCC43C)C2CCC12OC1CC(C)CNC1C2C (configuration not stated)	-1.1%	3.2%	-13.4%	18.1	-0.2%	-15.4%
C[C@]12CC[C@H](O)C[C@H]1CC[C@@H]1[C@@H]2CC[C@]2(C)[C@@H](C3=CC(=O)OC3)CC[C@]12O	0.259µM*	?	?	?	0.517µM*	11.6µM*
COc1cc(O)cc2c1C(=O)O[C@@H](C)CCCC(=O)CCCCC2	1.2%	0.0%	?	-11.4	4.2%	?
COCCN1C(=O)NC(=O)/C(=C\c2ccc(Br)cc2)C1=O	-2.6%	4.9%	20.6µM*	-2.3	-1.4%	?
